“And” between values parts separate entries of the source, which are not always exact repeats. Equal values may be shown once. Inconclusive results are not listed. Entries that show only a call come without a potency. The source made the active and inactive calls. Calls come from the whole dose curve; as a rule, active = well fitted activation curve with a large enough effect in the repeat runs; inconclusive = weak or mixed curves; inactive = no such curve, though single readings can be large or run the other way.
Potency is the fitted concentration of half-maximal effect.

The nature of this test: qHTS assay for small molecules that induce genotoxicity in human embryonic kidney cells expressing luciferase-tagged ATAD5 (AID 651632). Note: nearly all actives have a fitted effect of over 15% in size. The settings on record: HEK293T ATAD5-luciferase induction, 16 h; series mostly up to 83.3 µM. The source says:
U.S. Tox21 Program National Center for Advancing Translational Sciences [NCATS] NIH Chemical Genomics Center [NCGC] U.S. Environmental Protection Agency [EPA] National Institutes of Environmental Health Sciences [NIEHS] National Toxicology Program [NTP] U.S. Food and Drug Administration [FDA] Tox21 Assay Overview: As cancer cells divide rapidly and during every cell division they need to duplicate their genome by DNA replication. The failure to do so results in the cancer cell death. Based on this concept, many chemotherapeutic agents were developed but have limitations such as low efficacy and severe side effects etc. A new cell based assay was developed to find the compounds that effectively block DNA replication either by directly damaging DNA or by inhibiting other cellular mechanisms. Enhanced Level of Genome Instability Gene 1 (ELG1; human ATAD5) protein levels increase in response to various types of DNA damage. Using a luciferase reporter-gene tagged with ATAD5, a cell-based assay [developed by Kyungjae Myung, NHGRI, NIH] was used to measure the induction of ATAD5 in human embryonic kidney cells (HEK293T). So, increase in luciferase activity can be used to identify the compounds that cause genetic stress.
Tox21 Assay Protocol Summary: For genotoxicity screening, 2,000 cells in 5 uL/well were dispensed into white, solid-bottom 1536-well plates using a Multidrop Combi (Thermo Scientific) dispenser. Following transfer of 23 nL compound or DMSO vehicle by a pin tool, the plates were incubated 16 hr at 37C and 5% CO2. 5 ul Amplite (AAT Bioquest, Inc.) was then added to each plate and following 30 min incubation at room temperature, luciferase activity was quantified on a ViewLux CCD-based plate reader.
Regarding `O=S(=O)(Cl)Cl`, the Potency entry is “inactive”.

Regarding `CON(C)C(=O)Nc1ccc(Cl)cc1`, the Potency result was “inactive”.

As to `CN1C[C@H](C(=O)N[C@]2(C)O[C@@]3(O)[C@@H]4CCCN4C(=O)[C@H](Cc4ccccc4)N3C2=O)C=C2c3cccc4[nH]cc(c34)C[C@H]21`, the Potency entry was “inactive”.

On to `CCCN(CCOc1c(Cl)cc(Cl)cc1Cl)C(=O)n1ccnc1`, for which the Potency result was “inactive”.

Take `ClCc1ccccc1Cl`: the Potency entry is “inactive”.

For `COc1cc(C[C@@H](C)N)c(OC)cc1Br`, the Potency result is “inactive”.

In the case of `CC[N+]1(CCOC(=O)C(O)(c2ccccc2)c2ccccc2)CCCCC1`, the Potency result was “inactive”.

Regarding `CN[C@@H](C)[C@H](O)c1ccccc1`, the Potency result was “inactive”.

For the compound `CCNC(=O)NC(=O)/C(C#N)=N/OC`, the Potency result was “inactive”.

With `O=C(Cc1ccccc1)c1ccccc1`, the Potency entry was “inactive”.

On to `O=C(O)COc1cc(Cl)c(Cl)cc1Cl`, for which the Potency entry is “inactive”.

Turning to `NC(=O)CF`, the Potency result is “inactive”.

In the case of `O=C(O)C(Cl)(Cl)Br`, the Potency entry is “inactive”.

Regarding `CC(C)CCON=O`, the Potency result is “inactive”.

As for `CCC1CCC(=O)O1` (stereo not given), the Potency entry is “inactive”.

Consider `C[C@]12C=CC3=C4CCC(=O)C=C4CC[C@H]3[C@@H]1CC[C@@H]2O`, for which the Potency result is “inactive”.

As for `C[N+](C)(C)CCOC(=O)C(O)(c1ccccc1)c1ccccc1`, the Potency result is “inactive”.

Regarding `N#CC(C#N)=C(C#N)C#N`, the Potency entry was “inactive”.

Regarding `CCCCC#N`, the Potency result was “inactive”.

For `CCCC[N+]1(C)[C@@H]2CC(OC(=O)[C@H](CO)c3ccccc3)C[C@H]1[C@@H]1O[C@@H]12` (stereo not given in full), the Potency result is “inactive”.

Turning to `C[C@H]1O[C@H](OC2[C@@H](O)[C@@H](O)C(O)[C@H](O)[C@H]2O)[C@@H](N)C[C@@H]1N=C(N)C(=O)O` (stereo not given in full), the Potency entry was “inactive”.

Regarding `NP(N)(=O)NC(=O)c1ccc(F)cc1`, the Potency entry was “inactive”.

Consider `Clc1ccccc1`, for which the Potency entry is “inactive”.

`CCC(C)(C)c1ccc(O)c(C(C)(C)CC)c1`: the Potency entry is “inactive”.

`CC(C)c1ccc(OP(=O)(Oc2ccc(C(C)C)cc2)Oc2ccc(C(C)C)cc2)cc1`: the Potency result was “inactive”.

On to `CN(C)c1ccc(N=O)cc1`, for which the Potency was 21.8 µM (active) and 68.6 µM (active).

For `C1CS1`, the Potency entry was “inactive”.

With `CCSCc1ccccc1OC(=O)NC`, the Potency entry was “inactive”.

For the compound `CCCCOC(=O)CCC(=O)OCCCC`, the Potency result was “inactive”.

For `CCCCCBr`, the Potency result was “inactive”.

`Cc1nnc(-c2ccccc2)c(=O)n1N`: the Potency entry is “inactive”.

For the compound `C=CCc1ccccc1O`, the Potency result was “inactive”.

Turning to `CCCC(C)(COC(N)=O)COC(=O)NC(C)C` (stereo not given), the Potency entry is “inactive”.

Turning to `CC(C)(C)N(NC(=O)c1ccc(Cl)cc1)C(=O)c1ccccc1`, the Potency result is “inactive”.

In the case of `C=CCc1ccc(OC(=O)Cc2ccccc2)c(OC)c1`, the Potency result was “inactive”.

As for `C=CC(=O)OCC`, the Potency result is “inactive”.

`C=CCOC(=O)C(C)(C)OC(=O)c1cc(-n2c(=O)cc(C(F)(F)F)n(C)c2=O)ccc1Cl`: the Potency result was “inactive”.

In the case of `COC1=CC(=O)O[C@@H](/C=C/c2ccc3c(c2)OCO3)C1`, the Potency result was “inactive”.

Consider `CCCCCCCCCCCCN=C(N)N`, for which the activation was -6.24% [at 3.63 µM] (inactive).

Turning to `O=P(OCC(Br)CBr)(OCC(Br)CBr)OCC(Br)CBr` (stereo not given), the Potency entry was “inactive”.

The values are drawn from PubChem BioAssay (Tox21).
